The results in this text go back to PubChem BioAssay (Tox21).

Inconclusive results are not listed. Where a structure was tested more than once in an assay, its records may differ in their call. The source made the active and inactive calls. Calls come from the whole dose curve; as a rule, active = well fitted curve in the direction sought with a large enough effect in the repeat runs; inconclusive = weak or mixed curves; inactive = no such curve, though single readings can be large; an effect the other way counts as inactive or inconclusive.
% is set by controls: 0 for no effect and ±100 for the full control effect.

Sequence of Nuclear receptor subfamily 1 group I member 2 (Homo sapiens) (O75469 whole entry, looked up): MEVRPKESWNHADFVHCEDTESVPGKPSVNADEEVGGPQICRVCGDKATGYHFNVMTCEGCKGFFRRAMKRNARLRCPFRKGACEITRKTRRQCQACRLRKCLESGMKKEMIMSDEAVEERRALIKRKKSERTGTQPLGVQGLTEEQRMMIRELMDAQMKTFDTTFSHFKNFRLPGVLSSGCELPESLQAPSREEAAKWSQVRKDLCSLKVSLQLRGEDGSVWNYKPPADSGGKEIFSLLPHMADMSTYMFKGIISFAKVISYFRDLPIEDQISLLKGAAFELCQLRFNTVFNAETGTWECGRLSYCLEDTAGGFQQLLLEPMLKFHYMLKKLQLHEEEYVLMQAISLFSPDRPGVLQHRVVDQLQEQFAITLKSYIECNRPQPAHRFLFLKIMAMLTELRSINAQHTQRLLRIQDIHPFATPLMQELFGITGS

Test system in the first assay: not listed separately
Kind of assay: Caspase-3/7 induction in CHO-K1 cells by small molecules, qHTS assay (AID 1346980). Note: nearly all actives have a fitted effect of over 15% in size. Particulars: CHO-K1 caspase-3/7 induction, Caspase-Glo luminescence, 17 h; series mostly up to 92.4 µM; caspase-3/7 activation: at the top concentration. Put shortly:
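Luminescent Caspase-Glo 3/7 read (30min, room temperature) quantified apoptosis induction. Cells were wild-type CHO-K1, treated with compound for 17hr at 37 C and 5% CO2.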
As to `N#CC(Br)(Br)C(N)=O`, the “caspase-3/7 activation” value is 2.63% (inactive).
The same measure, in the same setting: the figure for `O=C(NC(O)C(Cl)(Cl)Cl)NC(O)C(Cl)(Cl)Cl` (centres undefined) is -0.0482% [at 42.5 µM] (inactive); for `CCCCS(=O)(=O)Cl` it is 1.08% (inactive); for `C[C@]12C=CC(=O)C=C1CC[C@@H]1[C@@H]2CC[C@@]2(C)[C@H]1CC[C@]2(C)O` it is 1.28% [at 42.5 µM] (inactive).
Take `O=c1[nH]c2ccccc2o1`: the “caspase-3/7 activation” value is 1.06% (inactive).
Same read-out and setting: in the case of `CCN(CCO)CCn1c(Cc2ccccc2)nc2c1c(=O)n(C)c(=O)n2C` it was -1.17% [at 42.5 µM] (inactive); in that of `CCc1cc(OC)c(C[C@H](C)N)cc1OC`, -1.27% (inactive).
As for `CCCCCCCC(=O)Cl`, the “caspase-3/7 activation” value was -2.47% (inactive).
Still for that read-out and setting: the figure for `O=C(O)c1c(Cl)ccc2cc(Cl)cnc12` is -0.334% (inactive); for `c1cncc([C@@H]2CCCCN2)c1` it is -1.21% (inactive).
The same measure, in the same setting: the figure for `CC(C)(C)NC[C@H](O)c1ccc(O)cc1Cl` is -0.234% [at 42.5 µM] (inactive); for `NC1(c2ccccc2)CCCCC1` it is 0.182% (inactive).
Turning to `CCN(CCO)CCO`, the “caspase-3/7 activation” value is 1.12% (inactive).
Consider `NNCc1ccccc1`, for which the “caspase-3/7 activation” value was -3.99% (inactive).
Same read-out and setting: the figure for `C[C@H](N)C(=O)c1ccccc1` is 0.0749% (inactive); for `COC(=O)c1ccc(CBr)cc1` it is 3% (inactive); for `CC1N=C(N)OC1c1ccccc1` (centres undefined) it is 0.439% (inactive).
Same read-out and setting: the figure for `CCN[C@@H](C)Cc1ccccc1` is 2.3% (inactive).
As to `CC(=O)CN(CC(C)=O)N=O`, the “caspase-3/7 activation” value was 0.12% (inactive).
On the same count and under the same terms, in the case of `ClC1=C(Cl)C2(Cl)C(CBr)CC1(Cl)C2(Cl)Cl` (centres undefined) it was -0.0784% [at 42.5 µM] (inactive); in that of `COc1ccc(C=O)cc1O`, 0.664% (inactive); in that of `C=C1CC[C@@]2(O)[C@H]3Cc4ccc(O)c5c4[C@@]2(CCN3CC2CC2)[C@H]1O5`, -0.516% [at 42.5 µM] (inactive).
Still for that read-out and setting: the figure for `C(COCC1CO1)OCC1CO1` (centres undefined) is 0.966% (inactive); for `COP(=O)(O)OC` it is 0.39% (inactive).
Same read-out and setting: in the case of `CCNc1nc(NCC)nc(SC)n1` it was -0.0948% (inactive); in that of `C[C@H](CN1CCOCC1)C(C(=O)N1CCCC1)(c1ccccc1)c1ccccc1`, -1.07% (inactive).
Take `O=C(O)C(F)(F)C(F)(F)C(F)(F)C(F)(F)C(F)(F)C(F)(F)F`: the “caspase-3/7 activation” value was 0.408% (inactive).
Same read-out and setting: the figure for `CCOC(=O)Nc1cccc(OC(=O)Nc2ccccc2)c1` is -5.57% (inactive); for `BrCC1CO1` (centres undefined) it is 0.9% (inactive); for `COc1ccc(CN2CCNCC2)c(OC)c1OC` it is 0.151% [at 42.5 µM] (inactive).
Consider `NNC(N)=O`, for which the “caspase-3/7 activation” value was 2.48% (inactive).
The same measure, in the same setting: in the case of `[P]#[In]` it was -0.193% (inactive); in that of `O=C(O)CBr`, 2.3% (inactive).
The same measure, in the same setting: in the case of `CCCC[N+](=O)[O-]` it was 0.173% (inactive).
For the compound `OCC(Cl)CCl` (centres undefined), the “caspase-3/7 activation” value was -0.254% (inactive).

Test system in another assay: not listed separately
The assay can be described thus: Caspase-3/7 induction in HepG2 cells by small molecules, qHTS cell viability counter screen (AID 1346981). Note: nearly all actives have a fitted effect of over 30% in size. Particulars: CellTiter-Fluor fluorescence, 17 h; series mostly up to 92.4 µM; activity change, negative = cytotoxicity: at the top concentration. Put shortly:
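Counter screen for cytotoxicity: HepG2 exposed 16 hr to compounds, then CellTiter-Fluor viability signal (fluorescence, 1 hr reagent incubation).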
`N#CC(Br)(Br)C(N)=O`: the “activity change, negative = cytotoxicity” value was 0.145% (inactive).
Take `O=C(NC(O)C(Cl)(Cl)Cl)NC(O)C(Cl)(Cl)Cl` (centres undefined): the “activity change, negative = cytotoxicity” value is 4.13% [at 42.5 µM] (inactive).
`CCCCS(=O)(=O)Cl`: the “activity change, negative = cytotoxicity” value was 4.69% (inactive).
As for `C[C@]12C=CC(=O)C=C1CC[C@@H]1[C@@H]2CC[C@@]2(C)[C@H]1CC[C@]2(C)O`, the “activity change, negative = cytotoxicity” value is 3.28% [at 42.5 µM] (inactive).
With `O=c1[nH]c2ccccc2o1`, the “activity change, negative = cytotoxicity” value was 4.57% (inactive).
Still for that read-out and setting: the figure for `CCN(CCO)CCn1c(Cc2ccccc2)nc2c1c(=O)n(C)c(=O)n2C` is -1.59% [at 42.5 µM] (inactive); for `CCc1cc(OC)c(C[C@H](C)N)cc1OC` it is -9% (inactive); for `CCCCCCCC(=O)Cl` it is 11% (inactive).
With `O=C(O)c1c(Cl)ccc2cc(Cl)cnc12`, the “activity change, negative = cytotoxicity” value is 5.24% (inactive).
Consider `c1cncc([C@@H]2CCCCN2)c1`, for which the “activity change, negative = cytotoxicity” value was -0.0856% (inactive).
On to `CC(C)(C)NC[C@H](O)c1ccc(O)cc1Cl`, for which the “activity change, negative = cytotoxicity” value was 2.06% [at 42.5 µM] (inactive).
On the same count and under the same terms, the figure for `NC1(c2ccccc2)CCCCC1` is -12.8% (inactive); for `CCN(CCO)CCO` it is 3.22% (inactive); for `NNCc1ccccc1` it is -2.05% (inactive).
Same read-out and setting: the figure for `C[C@H](N)C(=O)c1ccccc1` is -0.573% (inactive); for `COC(=O)c1ccc(CBr)cc1` it is -0.655% (inactive); for `CC1N=C(N)OC1c1ccccc1` (centres undefined) it is -1.83% (inactive).
For `CCN[C@@H](C)Cc1ccccc1`, the “activity change, negative = cytotoxicity” value is -4.59% (inactive).
`CC(=O)CN(CC(C)=O)N=O`: the “activity change, negative = cytotoxicity” value was -0.984% (inactive).
Regarding `ClC1=C(Cl)C2(Cl)C(CBr)CC1(Cl)C2(Cl)Cl` (centres undefined), the Potency result was “inactive”.
For the compound `COc1ccc(C=O)cc1O`, the “activity change, negative = cytotoxicity” value is -3.3% (inactive).
As to `C=C1CC[C@@]2(O)[C@H]3Cc4ccc(O)c5c4[C@@]2(CCN3CC2CC2)[C@H]1O5`, the “activity change, negative = cytotoxicity” value was -0.217% [at 42.5 µM] (inactive).
With `C(COCC1CO1)OCC1CO1` (centres undefined), the “activity change, negative = cytotoxicity” value was -2.67% (inactive).
Regarding `COP(=O)(O)OC`, the “activity change, negative = cytotoxicity” value is -1.44% (inactive).
As to `CCNc1nc(NCC)nc(SC)n1`, the “activity change, negative = cytotoxicity” value was 6.6% (inactive).
Consider `C[C@H](CN1CCOCC1)C(C(=O)N1CCCC1)(c1ccccc1)c1ccccc1`, for which the “activity change, negative = cytotoxicity” value was -10.1% (inactive).
With `O=C(O)C(F)(F)C(F)(F)C(F)(F)C(F)(F)C(F)(F)C(F)(F)F`, the “activity change, negative = cytotoxicity” value was -2.32% (inactive).
For the compound `CCOC(=O)Nc1cccc(OC(=O)Nc2ccccc2)c1`, the “activity change, negative = cytotoxicity” value is 6.48% (inactive).
On to `BrCC1CO1` (centres undefined), for which the “activity change, negative = cytotoxicity” value was -1.81% (inactive).
Consider `COc1ccc(CN2CCNCC2)c(OC)c1OC`, for which the “activity change, negative = cytotoxicity” value is 2.55% [at 42.5 µM] (inactive).
On to `NNC(N)=O`, for which the “activity change, negative = cytotoxicity” value was -1.89% (inactive).
Turning to `[P]#[In]`, the “activity change, negative = cytotoxicity” value was 6.23% (inactive).
Still for that read-out and setting: the figure for `O=C(O)CBr` is 9.29% (inactive); for `CCCC[N+](=O)[O-]` it is 4.76% (inactive).
Still for that read-out and setting: in the case of `OCC(Cl)CCl` (centres undefined) it was 5.53% (inactive).

A further assay addresses Nuclear receptor subfamily 1 group I member 2 (Homo sapiens) (UniProt O75469). The assay can be described thus: Human pregnane X receptor (PXR) small molecule agonists, qHTS assay (AID 1346982). Note: nearly all actives have a fitted effect of over 35% in size. Note: potency is the fitted concentration of half-maximal effect. Conditions: PXR-Luc HepG2, CYP3A4 luciferase reporter, 24 h; series mostly up to 92.4 µM; activation: at the top concentration. Put shortly: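 Luminescence (ONE-Glo, 30 min RT) after 24 hr compound exposure of PXR-Luc HepG2 cells; cells rested 5 hr post-plating in 5% charcoal-stripped FBS medium.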
On to `O=C(NC(O)C(Cl)(Cl)Cl)NC(O)C(Cl)(Cl)Cl` (centres undefined), for which the “activation” value is -8.89% [at 42.5 µM] (inactive).
The same measure, in the same setting: in the case of `CCCCS(=O)(=O)Cl` it was 7.38% (inactive); in that of `C[C@]12C=CC(=O)C=C1CC[C@@H]1[C@@H]2CC[C@@]2(C)[C@H]1CC[C@]2(C)O`, 3.51% [at 42.5 µM] (inactive).
Still for that read-out and setting: in the case of `O=c1[nH]c2ccccc2o1` it was 7.82% (inactive); in that of `CCN(CCO)CCn1c(Cc2ccccc2)nc2c1c(=O)n(C)c(=O)n2C`, 24.6% [at 42.5 µM] (inactive); in that of `CCc1cc(OC)c(C[C@H](C)N)cc1OC`, -6.88% (inactive).
For `CCCCCCCC(=O)Cl`, the Potency was 61.6 µM (active).
For `O=C(O)c1c(Cl)ccc2cc(Cl)cnc12`, the “activation” value is 4.9% (inactive).
Regarding `c1cncc([C@@H]2CCCCN2)c1`, the Potency is 21.7 µM (active).
For the compound `CC(C)(C)NC[C@H](O)c1ccc(O)cc1Cl`, the “activation” value is -4.19% [at 42.5 µM] (inactive).
The same measure, in the same setting: in the case of `NC1(c2ccccc2)CCCCC1` it was 10.8% (inactive).
`NNCc1ccccc1`: the Potency was 55.5 µM (active).
Turning to `C[C@H](N)C(=O)c1ccccc1`, the “activation” value is -0.133% (inactive).
As for `COC(=O)c1ccc(CBr)cc1`, the Potency was 55.1 µM (active).
For the compound `CC1N=C(N)OC1c1ccccc1` (centres undefined), the “activation” value is -0.551% (inactive).
For the compound `CCN[C@@H](C)Cc1ccccc1`, the “activation” value is -29.4% (inactive).
Turning to `CC(=O)CN(CC(C)=O)N=O`, the “activation” value is 2.73% (inactive).
`ClC1=C(Cl)C2(Cl)C(CBr)CC1(Cl)C2(Cl)Cl` (centres undefined): the Potency was 48.6 µM (active) and inactive.
For `COc1ccc(C=O)cc1O`, the “activation” value is 4.03% (inactive).
As for `C=C1CC[C@@]2(O)[C@H]3Cc4ccc(O)c5c4[C@@]2(CCN3CC2CC2)[C@H]1O5`, the “activation” value was -7.2% [at 42.5 µM] (inactive).
With `C(COCC1CO1)OCC1CO1` (centres undefined), the Potency was 48.6 µM (active).
On to `COP(=O)(O)OC`, for which the “activation” value is 4.34% (inactive).
`O=C(O)C(F)(F)C(F)(F)C(F)(F)C(F)(F)C(F)(F)C(F)(F)F`: the “activation” value is -1.14% (inactive).
Turning to `CCOC(=O)Nc1cccc(OC(=O)Nc2ccccc2)c1`, the Potency was 30.6 µM (active).
Turning to `BrCC1CO1` (centres undefined), the “activation” value is 4.58% (inactive).
Take `[P]#[In]`: the “activation” value is 22.6% (inactive).
On to `O=C(O)CBr`, for which the “activation” value is 7% (inactive).
On the same count and under the same terms, the figure for `CCCC[N+](=O)[O-]` is 12% (inactive); for `OCC(Cl)CCl` (centres undefined) it is 10.7% (inactive).
